The target of assay [1] is Transcription factor E2F1 (Homo sapiens) (UniProt Q01094). The experiment in a line: ATG_E2F_CIS: Attagene CIS-FACTORIAL HepG2 Assay for human E2F Transcription Factor 1 (AID 2282935). The following applies: HepG2 Attagene cis-reporter, E2F reporter RNA transcripts; actives raise or lower the signal. In a few lines:
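Fluorescent RT-PCR products, digested with HpaI for 2 h at 37 C, are separated by capillary electrophoresis. Source RNA comes from transfected HepG2 cultures treated for 24 h.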

A short description of assay [2]: ATG_E_Box_CIS: Attagene CIS-FACTORIAL HepG2 Assay for human Enhancer Box (E-box) (AID 2282936). The following applies: HepG2 E-box cis-reporter transcription, actives raise or lower the signal. In a few lines:
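Fluorescent reporter fragments separated by capillary electrophoresis gave the signal; mRNA came from HepG2 cells transfected with cis-element reporters and treated 24 h. Curves fitted bidirectionally relative to DMSO controls.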

Assay [3] in a line: ATG_M_61_CIS: Attagene CIS-FACTORIAL HepG2 Assay for M61 Transcription Factor (Internal Marker) (AID 2282937). The following applies: HepG2 Attagene CIS-FACTORIAL M61 internal marker reporter; actives raise or lower the signal. In a few lines: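 Endogenous transcription factor activity in HepG2 is read through transiently transfected cis-element reporter units. After 24 h dosing, RNA undergoes reverse transcription, PCR and primer extension with 6-FAM before capillary electrophoresis; DMSO-referenced bidirectional fit.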

A short description of assay [4]: ATG_EGR_CIS: Attagene CIS-FACTORIAL HepG2 Assay for human Early Growth Response 1 (EGR1) (AID 2282938). The following applies: HepG2 Attagene CIS-FACTORIAL EGR reporter mRNA; actives raise or lower the signal. In a few lines:
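Activity is taken as induction or loss of reporter mRNA versus DMSO, fitted bidirectionally. Transcripts from cis-regulated reporter units in transiently transfected HepG2 were measured after 24 h by RT-PCR with capillary electrophoresis.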

Assay [5] can be described thus: ATG_M_19_CIS: Attagene CIS-FACTORIAL HepG2 Assay for M19 Transcription Factor (Internal Marker) (AID 2282939). The following applies: HepG2 Attagene CIS-FACTORIAL M19 internal marker reporter; actives raise or lower the signal. In a few lines:
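HepG2 cells transiently transfected with cis-regulated multiplexed reporter units, dosed 24 h. Reporter mRNA quantified by RT-PCR and capillary electrophoresis; internal background marker fitted bidirectionally versus DMSO.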

The nature of assay [6]: ATG_ERE_CIS: Attagene CIS-FACTORIAL HepG2 Assay for Estrogen Response Element (ERE) (AID 2282940). The following applies: HepG2 ERE cis-reporter, Attagene RNA transcript; actives raise or lower the signal. In a few lines:
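HepG2 cells transiently transfected with multiplexed cis-element reporter units, measuring endogenous transcription factor activity; ERE reporter mRNA quantified after 24 h exposure by RT-PCR, fluorescent labelling, HpaI digestion and capillary electrophoresis. Bidirectional change versus DMSO.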

Assay [7] addresses Hepatocyte nuclear factor 3-beta (Homo sapiens) (UniProt Q9Y261). The experiment in a line: ATG_FoxA2_CIS: Attagene CIS-FACTORIAL HepG2 Assay for human Forkhead box A2 (FOXA2) (AID 2282942). The following applies: HepG2 cis-reporter transcription factor activity, 24 h; actives raise or lower the signal. In a few lines: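 Reporter transcript induction is measured by fluorescence after capillary electrophoresis of RT-PCR products from HepG2 cells exposed 24 h. Cis-regulated reporter units report endogenous factor activity; curves fitted both directions against DMSO.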

A short description of assay [8]: ATG_FoxO_CIS: Attagene CIS-FACTORIAL HepG2 Assay for human Forkhead box O (FoxO) (AID 2282943). The following applies: HepG2 Attagene cis-reporter, FoxO element, mRNA; actives raise or lower the signal. In a few lines:
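Human hepatoma HepG2 cells carry transiently introduced reporter transcription units controlled by cis promoter elements. Chemical treatment lasted 24 h, and mRNA signal was compared with DMSO.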

The nature of assay [9]: ATG_GATA_CIS: Attagene CIS-FACTORIAL HepG2 Assay for human GATA Binding Protein (AID 2282944). The following applies: HepG2 GATA cis-element reporter, Attagene multiplex mRNA; actives raise or lower the signal. In a few lines: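 HepG2 cells transiently transfected with multiplexed cis-element reporter units measure endogenous GATA activity; after 24 h compound exposure, reporter mRNA quantified by RT-PCR and capillary electrophoresis. Changes fitted in both directions vs DMSO.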

Assay [10] can be described thus: ATG_GLI_CIS: Attagene CIS-FACTORIAL HepG2 Assay for human Zinc Finger Protein GLI1 (AID 2282945). The following applies: HepG2, Attagene cis-factorial reporter mRNA, GLI element; actives raise or lower the signal. In a few lines:
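Bidirectional curve fits relative to DMSO, using reporter mRNA levels from RT-PCR plus capillary electrophoresis. Cells were HepG2 transiently carrying cis-regulated reporter constructs, harvested 24 h after dosing.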

A short description of assay [11]: ATG_GRE_CIS: Attagene CIS-FACTORIAL HepG2 Assay for human Glucocorticoid Response Elements (GRE) (AID 2282947). The following applies: HepG2 GRE cis-reporter, Attagene multiplex mRNA; actives raise or lower the signal. In a few lines: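 Multiplexed cis-reporter mRNA induction, HepG2, 24 h post-dose. RT-PCR, FAM-labelled, HpaI-digested amplicons by CE. Bidirectional fit vs DMSO.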

Assay [12] is described as follows: ATG_ISRE_CIS: Attagene CIS-FACTORIAL HepG2 Assay for human Interferon Regulatory Factor 1 (IRF1) binding to an Interferon-Stimulated Response Element (ISRE) (AID 2282948). The following applies: HepG2 ISRE cis-reporter (Attagene), mRNA transcription readout; actives raise or lower the signal. In a few lines:
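Signal reflects induction or loss of ISRE-linked reporter mRNA in transiently transfected HepG2 cells after a 24 h treatment, detected by fluorescent RT-PCR fragments on capillary electrophoresis and normalised to DMSO.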

Assay [13] is described as follows: ATG_M_06_CIS: Attagene CIS-FACTORIAL HepG2 Assay for M06 Transcription Factor (Internal Marker) (AID 2282950). The following applies: HepG2 Attagene CIS-FACTORIAL M06 internal marker reporter; actives raise or lower the signal. In a few lines: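 Internal background marker within multiplexed cis-reporter HepG2 system. Cells transiently transfected, dosed 24 h; reporter mRNA measured by RT-PCR, HpaI digestion and capillary electrophoresis. Bidirectional fit relative to DMSO.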

Assay [14] addresses Hypoxia-inducible factor 1-alpha (Homo sapiens) (UniProt Q16665). The assay can be described thus: ATG_HIF1a_CIS: Attagene CIS-FACTORIAL HepG2 Assay for human Hypoxia Inducible Factor 1 (HIF1A) (AID 2282951). The following applies: HepG2 Attagene cis-factorial HIF1a reporter transcription; actives raise or lower the signal. In a few lines:
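Fluorescence intensity of capillary-separated, 6-FAM-labelled reporter amplicons gives mRNA induction in HepG2 cells carrying transfected cis-promoter reporter units; cells exposed 24 h, responses fitted up or down from DMSO.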

The target in assay [15] is Hepatocyte nuclear factor 6 (Homo sapiens) (UniProt Q9UBC0). The experiment in a line: ATG_HNF6_CIS: Attagene CIS-FACTORIAL HepG2 Assay for human Hepatocyte Nuclear Factor 6 (HNF6) (AID 2282952). The following applies: HepG2 Attagene cis-factorial HNF6 reporter transcription; actives raise or lower the signal. In a few lines:
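Endogenous factor activity read in transiently transfected HepG2 via promoter-regulated reporter transcripts. RNA harvested 24 h post-dosing, reverse-transcribed, PCR-amplified, FAM-labelled, HpaI-digested and resolved by capillary electrophoresis; fitted in both directions against DMSO.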

Assay [16] concerns the target Heat shock factor protein 1 (Homo sapiens) (UniProt Q00613). The experiment in a line: ATG_HSE_CIS: Attagene CIS-FACTORIAL HepG2 Assay for human Heat Shock Transcription Factor 1 (HSE) (AID 2282953). The following applies: HepG2 HSE cis-reporter, Attagene RNA transcription; actives raise or lower the signal. In a few lines:
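HepG2 cells transfected with cis-promoter reporter units sensing endogenous transcription factor activity; reporter mRNA quantified 24 h post-dose by RT-PCR and capillary electrophoresis of 6-FAM-labelled products. Bidirectional fitting against DMSO.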

Assay [17] in a line: ATG_MRE_CIS: Attagene CIS-FACTORIAL HepG2 Assay for human Metal Responsive Element (MRE) (AID 2282954). The following applies: HepG2 MRE cis-reporter transcription, Attagene multiplex; actives raise or lower the signal. In a few lines:
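Multiplexed cis-reporter assay in human HepG2 liver cells, 24 h incubation with test chemical. Reporter transcripts measured by RT-PCR and capillary electrophoresis; values from bidirectional curve fitting versus DMSO.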

Assay [18] can be described thus: ATG_PBREM_CIS: Attagene CIS-FACTORIAL HepG2 Assay for human Phenobarbital-responsive Enhancer Module (PBREM) (AID 2282955). The following applies: HepG2 PBREM cis-reporter, Attagene multiplexed transcription; actives raise or lower the signal. In a few lines: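 Cells were transfected with cis-element reporter units and treated for 24 h, after which RNA was extracted and reporter transcripts measured by RT-PCR and capillary electrophoresis.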

Drawing on PubChem BioAssay (EPA / NIEHS), this text covers outcome and AC50 for 8 compounds.

Structures are written as SMILES. The source made the active and inactive calls. The calls were made as follows: active = hit-call score of the fitted dose curve at least 0.9, where 1 is the maximum; inactive = score below 0.9.

Chain of Hepatocyte nuclear factor 6 (Homo sapiens) (Q9UBC0 whole entry, looked up): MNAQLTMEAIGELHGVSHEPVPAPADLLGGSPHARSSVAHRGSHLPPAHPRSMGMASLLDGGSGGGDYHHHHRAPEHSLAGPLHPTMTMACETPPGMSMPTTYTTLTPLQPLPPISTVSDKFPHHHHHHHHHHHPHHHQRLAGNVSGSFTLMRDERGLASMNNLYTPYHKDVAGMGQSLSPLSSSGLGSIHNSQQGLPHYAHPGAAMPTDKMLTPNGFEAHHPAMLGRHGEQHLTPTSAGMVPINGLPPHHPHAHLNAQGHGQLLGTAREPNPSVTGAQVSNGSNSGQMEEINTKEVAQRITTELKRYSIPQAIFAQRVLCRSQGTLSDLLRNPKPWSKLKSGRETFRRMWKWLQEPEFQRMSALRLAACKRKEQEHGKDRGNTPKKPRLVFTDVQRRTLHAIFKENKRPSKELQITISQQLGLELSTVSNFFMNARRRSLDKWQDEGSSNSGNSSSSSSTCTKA
Chain of Hypoxia-inducible factor 1-alpha (Homo sapiens) (Q16665 whole entry, looked up): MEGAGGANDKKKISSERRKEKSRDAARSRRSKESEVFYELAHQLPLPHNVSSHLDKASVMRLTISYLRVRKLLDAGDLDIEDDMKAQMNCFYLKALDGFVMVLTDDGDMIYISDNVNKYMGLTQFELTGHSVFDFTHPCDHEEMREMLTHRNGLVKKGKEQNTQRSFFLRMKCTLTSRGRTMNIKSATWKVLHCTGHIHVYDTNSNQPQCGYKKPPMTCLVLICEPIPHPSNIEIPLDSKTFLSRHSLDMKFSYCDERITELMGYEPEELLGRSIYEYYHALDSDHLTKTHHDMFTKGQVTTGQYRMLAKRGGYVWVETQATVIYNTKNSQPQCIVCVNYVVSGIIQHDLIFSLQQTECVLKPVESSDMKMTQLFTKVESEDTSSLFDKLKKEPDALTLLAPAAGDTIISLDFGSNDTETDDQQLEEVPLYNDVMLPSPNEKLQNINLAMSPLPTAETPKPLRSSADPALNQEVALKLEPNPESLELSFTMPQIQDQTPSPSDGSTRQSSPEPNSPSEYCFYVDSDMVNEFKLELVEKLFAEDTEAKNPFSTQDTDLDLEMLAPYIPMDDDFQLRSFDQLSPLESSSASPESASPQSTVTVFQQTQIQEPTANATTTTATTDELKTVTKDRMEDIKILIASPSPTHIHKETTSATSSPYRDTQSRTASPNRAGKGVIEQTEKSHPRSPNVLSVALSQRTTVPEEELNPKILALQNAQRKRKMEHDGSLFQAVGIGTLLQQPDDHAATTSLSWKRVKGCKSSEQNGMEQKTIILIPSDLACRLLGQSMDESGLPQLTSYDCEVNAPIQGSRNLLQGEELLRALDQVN
Chain of Hepatocyte nuclear factor 3-beta (Homo sapiens) (Q9Y261 whole entry, looked up): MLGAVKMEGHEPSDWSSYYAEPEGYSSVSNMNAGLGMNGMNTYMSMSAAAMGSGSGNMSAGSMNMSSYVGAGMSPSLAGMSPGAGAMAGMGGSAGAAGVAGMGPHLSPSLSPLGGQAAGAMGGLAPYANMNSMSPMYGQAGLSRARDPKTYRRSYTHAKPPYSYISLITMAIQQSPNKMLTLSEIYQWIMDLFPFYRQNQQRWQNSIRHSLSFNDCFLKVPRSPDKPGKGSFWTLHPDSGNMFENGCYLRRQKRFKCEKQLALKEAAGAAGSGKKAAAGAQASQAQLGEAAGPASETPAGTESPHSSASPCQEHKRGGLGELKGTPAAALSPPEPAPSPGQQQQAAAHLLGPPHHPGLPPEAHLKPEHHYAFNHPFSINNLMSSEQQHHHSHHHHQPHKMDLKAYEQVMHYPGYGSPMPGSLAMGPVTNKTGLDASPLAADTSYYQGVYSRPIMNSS
Chain of Heat shock factor protein 1 (Homo sapiens) (Q00613 whole entry, looked up): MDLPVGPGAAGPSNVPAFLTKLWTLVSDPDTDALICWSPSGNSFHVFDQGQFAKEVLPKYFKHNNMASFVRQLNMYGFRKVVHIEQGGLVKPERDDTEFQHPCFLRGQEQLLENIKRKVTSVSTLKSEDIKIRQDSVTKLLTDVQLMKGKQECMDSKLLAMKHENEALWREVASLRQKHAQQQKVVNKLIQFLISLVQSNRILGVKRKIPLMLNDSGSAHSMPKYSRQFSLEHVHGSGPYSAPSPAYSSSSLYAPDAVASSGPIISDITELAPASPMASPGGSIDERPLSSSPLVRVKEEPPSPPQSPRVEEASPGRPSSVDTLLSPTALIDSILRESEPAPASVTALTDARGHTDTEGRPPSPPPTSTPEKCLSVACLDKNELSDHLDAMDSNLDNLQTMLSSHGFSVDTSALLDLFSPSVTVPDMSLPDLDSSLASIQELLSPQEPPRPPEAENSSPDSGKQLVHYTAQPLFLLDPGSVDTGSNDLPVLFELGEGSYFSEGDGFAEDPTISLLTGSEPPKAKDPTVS
Chain of Transcription factor E2F1 (Homo sapiens) (Q01094 whole entry, looked up): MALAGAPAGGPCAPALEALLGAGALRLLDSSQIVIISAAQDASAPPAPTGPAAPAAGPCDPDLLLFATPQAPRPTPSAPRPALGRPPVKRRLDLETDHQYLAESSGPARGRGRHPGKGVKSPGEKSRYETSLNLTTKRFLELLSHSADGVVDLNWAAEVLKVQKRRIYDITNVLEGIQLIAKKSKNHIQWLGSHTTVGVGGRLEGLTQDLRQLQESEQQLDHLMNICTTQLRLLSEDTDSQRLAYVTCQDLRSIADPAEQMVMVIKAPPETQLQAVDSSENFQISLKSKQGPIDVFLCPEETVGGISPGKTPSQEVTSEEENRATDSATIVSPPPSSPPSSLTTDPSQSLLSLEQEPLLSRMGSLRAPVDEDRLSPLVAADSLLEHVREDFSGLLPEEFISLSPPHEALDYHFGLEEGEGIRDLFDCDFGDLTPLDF

As to `CCCOc1ccc(S(=O)(=O)N2CCN(CC)CC2)cc1-c1nc2c(CC)n(Cc3ccccn3)nc2c(=O)[nH]1`, the call in assay [1], in [2], in assay [3], in assay [5], in assay [6] and in [7] was inactive. In addition, the outcome in assay [8], in [9], in [10], in assay [11], in assay [13] and in [15] was inactive. Also, the result in assay [16] was inactive. Further, the AC50 (in general, the midpoint of the concentration-response curve, whichever way the signal moves) in assay [4] was 22.2 µM (active); in assay [12] it was 70 µM (active); in assay [14], 19.8 µM (active); in assay [17], 34.8 µM (active); in assay [18], 2.66 µM (active).
In the case of `C=CN1CCCC1=O`, the outcome in assay [1], in [2], in assay [3], in assay [4], in assay [5] and in [6] was inactive. For the same compound, the compound was classed as inactive in assay [7], in assay [8], in assay [9], in [10], in assay [12] and in [13]. The compound was called inactive in [14], in [15], in [16] and in [18].
For the compound `COc1cc2c(c(OC)c1OC)-c1ccc(OC)c(=O)cc1[C@@H](NC(C)=O)CC2`, the compound was called inactive in assay [1], in assay [3], in [4], in assay [5], in assay [6] and in assay [7]. The compound was called inactive in assay [8], in assay [9], in assay [10], in [11], in assay [12] and in assay [13]. In addition, the compound was called inactive in [16] and in [17]. Also, the concentration at half-maximal activity (AC50) in assay [2] was 0.592 µM (active); in assay [14], 0.619 µM (active).
Take `O=c1[nH]cnc2c1ncn2[C@H]1CC[C@@H](CO)O1`: the compound was called inactive in assay [1], in assay [2], in [3], in [4], in assay [5] and in assay [6]. The result in assay [7], in assay [8], in assay [9], in assay [10], in assay [11] and in [12] was inactive. Further, the compound was called inactive in assay [13], in assay [14], in assay [15] and in [18].
As for `CCc1cccc(CC)c1N`, the call in [1], in assay [2], in [3], in [4], in assay [5] and in assay [6] was inactive. For the same compound, the outcome in assay [7], in [8], in [9], in assay [10], in [11] and in [12] was inactive. Also, the outcome in [13], in assay [14], in assay [15], in assay [16], in [17] and in assay [18] was inactive.
As for `Cc1nccn1-c1ccc(Sc2cccc(C3(C(N)=O)CCOCC3)c2)cc1`, the result in assay [1], in assay [2], in assay [3], in [5], in assay [6] and in assay [7] was inactive. For the same compound, the outcome in assay [9], in assay [10], in assay [13], in [14] and in [16] was inactive. For the same compound, the AC50 was 4.56 µM (active) in [4]; 3.15 µM (active) in assay [8]; 5.85 µM (active) in assay [11]; 7.26 µM (active) in assay [12]; 3.41 µM (active) in assay [18].
In the case of `O=C(O)[C@H](O)[C@@H](O)C(=O)O`, the call in assay [1], in assay [2], in assay [3], in assay [4], in [5] and in assay [6] was inactive. Moreover, the compound was classed as inactive in assay [7], in [8], in assay [9], in assay [10], in assay [11] and in [12]. Also, the outcome in [13], in assay [16] and in [18] was inactive.
For the compound `CNC(C)=O`, the outcome in assay [1], in assay [2], in assay [3], in [4], in assay [5] and in assay [6] was inactive. Also, the compound was classed as inactive in assay [7], in assay [8], in assay [9], in [10], in assay [11] and in assay [12]. For the same compound, the compound was classed as inactive in [13], in [14], in assay [15], in assay [16], in [17] and in [18].
